A short description of assay [1]: Nuclear factor erythroid 2-related factor 2/antioxidant responsive element (Nrf2/ARE) small molecule agonists: qHTS cell viability counter screen in human keratinocytes (AID 1919968; active = well fitted curve in the direction sought with a large enough effect in the repeat runs; an effect the other way counts as inactive or inconclusive; also: nearly all actives have a fitted effect of over 55% in size). Put shortly:
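Parallel cytotoxicity read: KeratinoSens HaCaT cells, compound treatment 23 h, viability by CellTiter-Fluor fluorescence 1 h post-reagent.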
A general note: In qHTS, concentration-response curves come from the screen itself.

Assay [2] in a line: Nuclear factor erythroid 2-related factor 2/antioxidant responsive element (Nrf2/ARE) small molecule agonists: luciferase reporter gene qHTS assay in human keratinocytes (AID 1919969). Also: nearly all actives have a fitted effect of over 35% in size. Background: Reporter assays use an easily measured gene product as a stand-in for the process of interest.
Assay [3] concerns the target Gonadotropin-releasing hormone receptor (Homo sapiens) (UniProt P30968). Nature of the assay: Human gonadotropin-releasing hormone receptor (GnRHR) small molecule agonists, calcium flux assay in GnRHR-HEK293 cells (AID 1920063). Also: nearly all actives have a fitted effect of over 35% in size. Put shortly:
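Calcium flux, agonist mode, human GnRHR stably integrated in HEK293; dye 1 h at 37 C before compound; Ex/Em=480/540 kinetic read, 3 min; 15 concentrations, triplicate.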
(In general: Calcium assays in cells follow changes in intracellular calcium, usually with a dye or a luminescent sensor.)

Assay [4] addresses KiSS-1 receptor (Homo sapiens) (UniProt Q969F8). Put plainly: Human kisspeptin (KISS1R) small molecule agonists, calcium flux assay in KISS1R-HEK293 cells (AID 1920064; active = well fitted curve in the direction sought with a large enough effect in the repeat runs; an effect the other way counts as inactive or inconclusive). The essentials:
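Triplicate 15-concentration series were applied to dye-loaded human KISS1R HEK293 cells, and agonist-evoked calcium fluorescence was captured for 3 min.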

Assay [5] can be described thus: G protein-coupled receptor (GPCR) small molecule agonists, calcium flux assay: HEK293 wild type cell line counter screen (AID 1920065). Put shortly:
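Non-specific calcium responders were flagged by adding DMSO-dissolved compounds to dye-loaded cells and reading 480/540 nm fluorescence each second for 3 min; ATP served as positive control.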

A short description of assay [6]: p53 small molecule agonists, cell-based qHTS assay with human liver microsomes (AID 1963577).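 Also: p53 response element beta-lactamase reporter cells with liver microsomes plus NADPH.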 Put shortly:
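In this qHTS, p53 response-element beta-lactamase cells receive test compound together with a microsome/NADPH activating system (0.5 mg/mL final each) and are incubated 16 h at 37 C before LiveBLAzer fluorescence detection.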

Assay [7] in a line: p53 small molecule agonists, cell-based qHTS assay with rat liver microsomes (AID 1963578). The essentials:
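Agonist mode in p53RE-bla reporter cells, with compounds co-incubated 16 h at 37 C alongside 0.5 mg/mL rat liver microsomes and 0.5 mg/mL NADPH (final), followed by a 2 h LiveBLAzer detection step.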

Assay [8] can be described thus: p53 small molecule agonists, cell-based qHTS assay with human liver microsomes: qHTS cell viability counter screen (AID 1963579). Also: nearly all actives have a fitted effect of over 45% in size. Put shortly:
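Metabolically activated exposure: compounds, human liver microsomes and NADPH (0.5 mg/mL final apiece) were added to p53RE-bla cells seeded 5 h earlier, left 16 h at 37 C, and then assessed for viability by CellTiter-Glo luminescence.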

Assay [9] in a line: p53 small molecule agonists, cell-based qHTS assay with rat liver microsomes: qHTS cell viability counter screen (AID 1963580). Also: nearly all actives have a fitted effect of over 45% in size. Put shortly:
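Rat liver microsome (0.5 mg/mL final) and NADPH (0.5 mg/mL final) co-incubation with compounds for 16 h at 37 C on HCT-116 p53RE-bla cells; cytotoxicity taken from intracellular ATP luminescence.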

Assay [10] can be described thus: p53 small molecule agonists, cell-based qHTS assay: qHTS cell viability counter screen (AID 1963581). Also: nearly all actives have a fitted effect of over 45% in size. Put shortly:
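Multiplexed with the reporter read, a CellTiter-Glo step (30 min, room temperature) gauges ATP-based viability of HCT-116 p53RE-bla cells after 16 h compound incubation at 37 C.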

A short description of assay [11]: p53 small molecule agonists, cell-based qHTS assay (AID 1963582; active = well fitted activation curve with a large enough effect in the signal ratio in the repeat runs, not every such curve was filed as active; the % refers to the signal ratio). The essentials: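 Beta-lactamase reporter cells (p53RE-bla) treated with compounds for 16 h at 37 C; FRET substrate, 2 h, room temperature; fluorescence intensity.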
Assay [12] deals with 5-hydroxytryptamine receptor 2A (Homo sapiens) (UniProt P28223). Put plainly: 5-hydroxytryptamine receptor 2A (HTR2A) small molecule antagonists, cell-based qHTS assay (AID 1963586). Also: nearly all actives have a fitted effect of over 45% in size. Put shortly: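 CHO cells stably expressing human HTR2A were plated for 18 h at 37 C, then loaded with calcium dye for 1 h. Compounds were preincubated 5 min at room temperature before DOI (4 nM solution) was added. Kinetic fluorescence was read for 3 min.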

Assay [13] shares this target. Nature of the assay: 5-hydroxytryptamine receptor 2A (HTR2A) small molecule agonists, cell-based qHTS assay (AID 1963587). Also: nearly all actives have a fitted effect of over 30% in size. Put shortly: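 Kinetic calcium-flux fluorescence (2 min, 1 sec intervals) after compound addition in agonist mode. HTR2A-CHO cells were cultured 18 h, then dye-loaded 1 h at 37 C.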
The nature of assay [14]: cAMP Responsive Elements (CRE) small molecule agonists, cell-based qHTS assay (AID 1963590). The essentials:
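Quantitative HTS for CRE agonists: HEK 293T CRE-bla cells, overnight plating, 3 h compound incubation at 37 C/5% CO2, then 2 h room-temperature LiveBLAzer B/G FRET substrate loading.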

Assay [15] can be described thus: cAMP Responsive Elements (CRE) small molecule antagonists, cell-based qHTS assay (AID 1963591; active = well fitted inhibition curve with a large enough effect in the signal ratio in the repeat runs, not every such curve was filed as active; the % refers to the signal ratio). Put shortly: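 Fluorescence intensity from cleaved LiveBLAzer B/G substrate (2 h, room temperature) quantified CRE-bla activity in HEK 293T cells exposed 3 h to compound with 0.25 uM final NKH477.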
The target in assay [16] is D(2) dopamine receptor (Homo sapiens) (UniProt P14416). Put plainly: Dopamine D2 receptor (DRD2) small molecule agonists, cell-based qHTS assay (AID 1963594). Also: nearly all actives have a fitted effect of over 35% in size. Put shortly:
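cAMP accumulation in DRD2-HEK293 cells measured by HTRF after 1 h detection; compounds added 10 min before NKH477 (200nM […]) forskolin-analogue stimulation, 30 min at room temperature, with Ro20-1724 present at 0.1 mM final.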

Assay [17] shares this target. Nature of the assay: Dopamine D2 receptor (DRD2) small molecule antagonists, cell-based qHTS assay (AID 1963595; active = well fitted inhibition curve with a large enough effect in the signal ratio in the repeat runs, with a control signal flat; the % refers to the signal ratio). Put shortly:
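Readout: HTRF cAMP, cAMP-d2 competing with cellular cAMP for anti-cAMP cryptate, read after 1 h. Cells: DRD2-HEK293. Conditions: 0.1 mM Ro20-1724, 12 nM quinpirole, 200 nM NKH477, 30 min RT.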

The target in assay [18] is Muscarinic acetylcholine receptor M1 (Homo sapiens) (UniProt P11229). Put plainly: Cholinergic receptor muscarinic 1 (CHRM1) small molecule agonists, cell-based qHTS assay (AID 1963589). Also: nearly all actives have a fitted effect of over 35% in size. Put shortly: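 qHTS, 15-point titration, 3 independent runs: compounds pin-transferred onto dye-loaded CHRM1-CHO cells (human M1), calcium fluorescence followed every second to detect agonism.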

Assay [19] addresses Beta-2 adrenergic receptor (Homo sapiens) (UniProt P07550). Put plainly: Adrenergic beta2 receptor (ADRB2) small molecule antagonists, cell-based qHTS assay (AID 1963592). Also: nearly all actives have a fitted effect of over 50% in size. Also: potency is read from the fitted curve at half-maximal effect. As to activity change, negative = inhibition: series mostly up to about 92 µM. Put shortly:
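Assay format: CHO-ADRB2 cells, 18-20hr seeding at 37C/5% CO2, then compound plus 1nM isoproterenol agonist mix for 0.5hr RT. Homogeneous time-resolved fluorescence cAMP detection after 1hr, expressed as 665/615 nm ratio.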

The target in assay [20] is Muscarinic acetylcholine receptor M1 (Homo sapiens) (UniProt P11229). Put plainly: Cholinergic receptor muscarinic 1 (CHRM1) small molecule antagonists, cell-based qHTS assay (AID 1963588). Also: nearly all actives have a fitted effect of over 40% in size. The essentials: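 Compounds were tested at 15 concentrations in three independent runs. Dye-loaded CHRM1-CHO cells were exposed 5 min at room temperature before stimulation by acetylcholine added at 50nM. Intracellular calcium was read kinetically on FDSS for 3 min.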

Molecules are shown by their SMILES. Unmarked numbers belong to inactive results. Inconclusive results are not listed. The source made the active and inactive calls. Unless noted, calls follow the shape of the full dose curve.
% is scaled to controls: 0 for no effect and ±100 for the full control effect.

Chain of Gonadotropin-releasing hormone receptor (Homo sapiens) (P30968 whole entry, looked up): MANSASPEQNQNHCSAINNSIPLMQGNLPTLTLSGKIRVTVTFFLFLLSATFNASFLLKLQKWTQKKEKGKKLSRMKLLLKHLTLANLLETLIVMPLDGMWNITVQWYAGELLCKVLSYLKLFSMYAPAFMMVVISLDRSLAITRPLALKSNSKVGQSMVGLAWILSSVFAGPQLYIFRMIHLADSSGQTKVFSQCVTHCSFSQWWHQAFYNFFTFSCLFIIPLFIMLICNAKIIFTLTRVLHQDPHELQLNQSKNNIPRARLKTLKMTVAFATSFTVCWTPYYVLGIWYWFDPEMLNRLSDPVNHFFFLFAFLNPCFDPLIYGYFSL
Chain of 5-hydroxytryptamine receptor 2A (Homo sapiens) (P28223 whole entry, looked up): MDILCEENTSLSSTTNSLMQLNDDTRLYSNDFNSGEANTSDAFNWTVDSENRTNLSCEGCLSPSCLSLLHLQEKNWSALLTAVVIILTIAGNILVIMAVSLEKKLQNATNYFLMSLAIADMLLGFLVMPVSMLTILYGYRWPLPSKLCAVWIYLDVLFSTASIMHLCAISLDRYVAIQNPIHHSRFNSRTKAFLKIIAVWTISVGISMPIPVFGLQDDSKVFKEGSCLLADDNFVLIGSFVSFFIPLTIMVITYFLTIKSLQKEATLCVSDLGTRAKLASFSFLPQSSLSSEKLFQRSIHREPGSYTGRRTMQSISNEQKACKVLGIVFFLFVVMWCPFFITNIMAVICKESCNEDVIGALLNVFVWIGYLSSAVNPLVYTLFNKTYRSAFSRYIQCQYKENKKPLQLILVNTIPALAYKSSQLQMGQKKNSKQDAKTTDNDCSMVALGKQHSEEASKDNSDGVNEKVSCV
Chain of Beta-2 adrenergic receptor (Homo sapiens) (P07550 whole entry, looked up): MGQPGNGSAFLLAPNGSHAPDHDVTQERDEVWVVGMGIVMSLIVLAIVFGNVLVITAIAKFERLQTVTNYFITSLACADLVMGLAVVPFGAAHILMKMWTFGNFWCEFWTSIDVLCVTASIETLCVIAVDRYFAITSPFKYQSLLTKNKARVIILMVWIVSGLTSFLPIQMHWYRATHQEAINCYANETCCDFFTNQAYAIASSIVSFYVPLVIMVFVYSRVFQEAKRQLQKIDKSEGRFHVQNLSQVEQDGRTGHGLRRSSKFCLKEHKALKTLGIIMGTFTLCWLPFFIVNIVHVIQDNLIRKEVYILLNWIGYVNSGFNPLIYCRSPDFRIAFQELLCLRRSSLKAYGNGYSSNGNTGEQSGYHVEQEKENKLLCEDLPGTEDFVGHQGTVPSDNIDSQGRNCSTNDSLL
Chain of KiSS-1 receptor (Homo sapiens) (Q969F8 whole entry, looked up): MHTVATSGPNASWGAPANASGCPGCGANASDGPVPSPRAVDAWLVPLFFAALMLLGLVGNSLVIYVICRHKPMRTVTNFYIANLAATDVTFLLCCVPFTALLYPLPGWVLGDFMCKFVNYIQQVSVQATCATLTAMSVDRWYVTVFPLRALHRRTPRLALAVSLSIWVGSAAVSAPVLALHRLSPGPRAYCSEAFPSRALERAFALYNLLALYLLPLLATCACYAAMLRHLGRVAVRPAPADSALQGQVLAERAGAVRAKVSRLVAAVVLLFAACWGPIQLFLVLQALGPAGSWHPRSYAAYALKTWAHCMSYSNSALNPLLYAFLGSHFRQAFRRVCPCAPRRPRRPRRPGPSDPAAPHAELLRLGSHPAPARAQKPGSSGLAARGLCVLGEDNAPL
Chain of Muscarinic acetylcholine receptor M1 (Homo sapiens) (P11229 whole entry, looked up): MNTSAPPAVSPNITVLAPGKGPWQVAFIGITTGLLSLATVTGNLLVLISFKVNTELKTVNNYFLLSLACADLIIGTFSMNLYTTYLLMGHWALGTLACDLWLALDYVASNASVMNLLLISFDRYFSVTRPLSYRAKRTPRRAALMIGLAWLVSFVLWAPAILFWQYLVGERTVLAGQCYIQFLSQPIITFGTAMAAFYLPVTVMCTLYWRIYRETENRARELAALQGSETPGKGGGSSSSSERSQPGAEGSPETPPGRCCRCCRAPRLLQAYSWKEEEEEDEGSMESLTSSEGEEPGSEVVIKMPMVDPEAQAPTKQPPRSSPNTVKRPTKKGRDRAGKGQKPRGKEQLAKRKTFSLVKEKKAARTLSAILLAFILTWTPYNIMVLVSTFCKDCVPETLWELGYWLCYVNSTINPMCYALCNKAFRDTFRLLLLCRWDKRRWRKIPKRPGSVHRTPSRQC
Chain of D(2) dopamine receptor (Homo sapiens) (P14416 whole entry, looked up): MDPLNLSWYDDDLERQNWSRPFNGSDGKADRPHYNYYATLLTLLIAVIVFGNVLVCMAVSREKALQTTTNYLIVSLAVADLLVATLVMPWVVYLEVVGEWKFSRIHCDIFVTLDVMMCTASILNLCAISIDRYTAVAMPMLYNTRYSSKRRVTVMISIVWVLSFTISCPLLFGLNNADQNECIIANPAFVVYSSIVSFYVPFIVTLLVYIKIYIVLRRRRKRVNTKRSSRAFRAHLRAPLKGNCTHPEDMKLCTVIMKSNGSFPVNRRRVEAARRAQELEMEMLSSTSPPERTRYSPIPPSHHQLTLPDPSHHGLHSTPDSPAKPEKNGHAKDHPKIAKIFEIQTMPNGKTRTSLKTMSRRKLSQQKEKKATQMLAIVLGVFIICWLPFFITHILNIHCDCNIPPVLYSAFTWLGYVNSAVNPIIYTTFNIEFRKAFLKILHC

Turning to `CCN(CC)S(=O)(=O)c1ccc(C(=O)O)cc1`, the Potency entry in [1], in assay [2], in [3], in assay [4], in assay [5] and in [6] was “inactive” in each case. Besides, the Potency result in [7], in assay [8], in assay [9], in assay [10], in assay [11] and in [12] was “inactive” in each case. For the same molecule, the Potency result in [13], in assay [14], in assay [15], in assay [16] and in assay [17] was “inactive” throughout.

For the molecule `CC(C)(C)NCC(O)COc1ccccc1OCC1CCCO1` (stereo unspecified), the Potency result in assay [1], in assay [2], in assay [3], in assay [4], in assay [5] and in assay [6] was “inactive” each time. Moreover, the Potency result in assay [7], in assay [8], in [9], in assay [10], in [11] and in assay [12] was “inactive” throughout. The Potency entry in [13], in [18], in [14], in assay [15], in assay [16] and in assay [17] was “inactive” each time. The Potency in [19] was 26.6 nM (active).

Consider `Cc1ccc(C2OC[C@@H]3OC(c4ccc(C)cc4)O[C@H]([C@H](O)CO)[C@@H]3O2)cc1` (stereo partly specified), for which the Potency entry in assay [1], in assay [2], in assay [3], in [4], in assay [5] and in assay [6] was “inactive” each time. Besides, the Potency entry in [7], in [8], in [9], in [10], in [11] and in [12] was “inactive” in each case. The Potency result in [20], in assay [18], in assay [14], in assay [15], in assay [19] and in assay [17] was “inactive” throughout.

Take `CC(C)[C@@H]1CC[C@@H](C)CC1=O`: the Potency entry in assay [1], in assay [2], in assay [3], in assay [4], in assay [5] and in assay [6] was “inactive” throughout. The Potency entry in assay [7], in assay [8], in [9], in [10], in [11] and in assay [12] was “inactive” each time. The Potency result in assay [13], in assay [18], in assay [14], in [19], in assay [16] and in assay [17] was “inactive” throughout.

As to `CC1(C)[C@@H]2CC[C@]3(C2)[C@@H]1C(=O)CCC3(C)C`, the Potency entry in assay [1], in assay [2], in [3], in assay [4], in assay [5] and in assay [6] was “inactive” in each case. In addition, the Potency entry in assay [7], in assay [8], in [9], in assay [10], in [11] and in [12] was “inactive” each time. For the same molecule, the Potency entry in assay [20], in [18], in assay [14], in [15], in [16] and in assay [17] was “inactive” in each case.

Regarding `COc1ccc2cc1Oc1cc3c(cc1OC)CC[N+](C)(C)[C@H]3Cc1ccc(cc1)Oc1c(OC)c(OC)cc3c1[C@@H](C2)[N+](C)(C)CC3`, the Potency result in assay [1], in [2], in assay [3], in [4], in assay [5] and in assay [6] was “inactive” in each case. For the same molecule, the Potency result in assay [7], in [8], in assay [9], in assay [10], in assay [11] and in [12] was “inactive” throughout. Also, the Potency entry in [20], in assay [18], in assay [14], in assay [15], in assay [19] and in assay [16] was “inactive” in each case. In [17], the Potency result was “inactive”.

Regarding `CCCCCCCCCCCCCCCC(=O)OC`, the activity change, negative = cytotoxicity was 3.99% [at 19 µM] in assay [1], -1.62% [at 13.5 µM] in assay [8], -0.0573% [at 13.5 µM] in assay [9] and 2.56% [at 13.5 µM] in assay [10]. In addition, the activity, positive = activation in assay [2] is 0.79% [at 19 µM]. Moreover, the activity change in [3] is 0.561% [at 11.8 µM, stronger effect = higher value]. Moreover, the activation in assay [4] is -2.17% [at 15.8 µM]; in [5], 0.455% [at 11.8 µM]; in [6], 0.811% [at 13.5 µM]; in [7] it was 0.588% [at 13.6 µM]; in assay [11] it was -4.84% [at 13.5 µM]; in assay [13], -0.493% [at 15.9 µM]. Besides, the activation is -0.393% [at 15.8 µM] in assay [18], -0.453% [at 19 µM] in assay [14] and 0.309% [at 19 µM] in assay [16]. Besides, the activity, negative = inhibition in assay [12] is -2.95% [at 12.7 µM]. The results for the activity change, negative = inhibition in assay [15], in [19] and in assay [17] were -6.58% [at 18.9 µM], 5.87% [at 19 µM] and -0.0877% [at 18.9 µM], respectively.

On to `CCCCN=C(N)N=C(N)N`, for which the Potency entry in assay [1], in assay [2], in assay [3], in assay [4], in assay [5] and in assay [6] was “inactive” each time. In addition, the Potency entry in assay [7], in assay [8], in assay [9], in assay [10], in assay [11] and in assay [12] was “inactive” in each case. The Potency result in assay [13], in assay [18], in assay [14], in [15], in assay [19] and in [16] was “inactive” each time. In addition, in assay [17], the Potency result was “inactive”.

For `CCCC(=O)OCc1ccccc1`, the Potency result in [1], in assay [2], in [3], in assay [4], in [5] and in assay [6] was “inactive” each time. For the same molecule, the Potency result in assay [7], in [8], in assay [9], in assay [10], in assay [11] and in assay [12] was “inactive” throughout. Further, the Potency result in assay [20], in [18], in assay [14], in assay [15], in [19] and in [16] was “inactive” each time. The Potency entry in assay [17] was “inactive”.

The values are drawn from PubChem BioAssay (Tox21).
